{"source": "paper PMC10668032", "about": "“Altered binding affinity of SIX1-Q177R correlates with enhanced WNT5A and WNT pathway effector expression in Wilms tumor”", "note": "The full ranking holds about 33,000 sequences; the median of “e-score” is about -0.053, and the highest 2% start at about 0.38. Many of the other results were omitted from the sample, so the highest values are more common in it than they were.", "data": [{"target": "T1, SIX1 homeodomain (reference allele) (human, UniProt Q15475 108-198)", "T1 sequence": "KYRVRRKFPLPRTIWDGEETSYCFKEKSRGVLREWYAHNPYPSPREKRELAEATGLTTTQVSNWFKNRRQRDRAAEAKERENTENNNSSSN", "assay": "universal protein binding microarray; Universal all-10-mer PBM (8x60K, AMADID 030236), 300 nM GST-tagged protein, Alexa Fluor 488 anti-GST; buffer, salt, pH and temperature not stated (as in Berger); high values mean tight binding", "settings": "protein: ivt; tags: N-terminal GST; dsDNA, one strand shown", "outline": "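Homeodomains carrying a GST tag were produced by in vitro transcription/translation, then quantified by anti-GST western blot against a recombinant GST standard curve. Duplicate applications at 300 nM final concentration were made to universal 'all 10-mer' protein binding microarrays in 8×60K format. The Universal PBM Analysis Suite was used to express binding as 8-mer E-scores.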", "units": {"binding signal": "E-score"}, "values": [{"sequence": "GAATACCA", "binding signal": "0.278 ± 0.0281"}, {"sequence": "CGATATAC", "binding signal": "0.405 ± 0.0197"}, {"sequence": "CAACACCC", "binding signal": "0.24 ± 0.00973"}, {"sequence": "AGCCTATC", "binding signal": "0.192 ± 0.0162"}, {"sequence": "CGATAGCA", "binding signal": "0.206 ± 0.0373"}, {"sequence": "AATGGGAT", "binding signal": "0.213 ± 0.0227"}, {"sequence": "ATCCAGGG", "binding signal": "0.236 ± 0.0104"}, {"sequence": "TCACATGA", "binding signal": "0.166 ± 0.0132"}, {"sequence": "ATCTCGGC", "binding signal": "0.164 ± 0.0197"}, {"sequence": "AGTCATAT", "binding signal": "0.257 ± 0.0554"}, {"sequence": "GATAGTCA", "binding signal": "0.189 ± 0.0298"}, {"sequence": "CTATCAAG", "binding signal": "0.155 ± 0.0723"}, {"sequence": "ATATAGCG", "binding signal": "0.164 ± 0.0414"}, {"sequence": "ATCTATCC", "binding signal": "0.372 ± 0.0185"}, {"sequence": "AAAGGATC", "binding signal": "0.279 ± 0.0681"}, {"sequence": "ATGCAGTG", "binding signal": "0.153 ± 0.121"}, {"sequence": "ACACCGCC", "binding signal": "0.321 ± 0.0533"}, {"sequence": "TGACACCA", "binding signal": "0.466 ± 0.0154"}, {"sequence": "GATCGCCA", "binding signal": "0.211 ± 0.0516"}, {"sequence": "GGATCATA", "binding signal": "0.433 ± 0.0211"}, {"sequence": "GGTATGAA", "binding signal": "0.224 ± 0.00641"}, {"sequence": "AGGATACG", "binding signal": "0.386 ± 0.0183"}, {"sequence": "ATGGTGTG", "binding signal": "0.183 ± 0.0828"}, {"sequence": "AATACTGC", "binding signal": "0.162 ± 0.0355"}, {"sequence": "GGAGATTA", "binding signal": "0.197 ± 0.0921"}, {"sequence": "GATCCACC", "binding signal": "0.394 ± 0.0435"}, {"sequence": "ATTTATAC", "binding signal": "0.22 ± 0.116"}, {"sequence": "CTAGTATA", "binding signal": "0.242 ± 0.0487"}, {"sequence": "AGTATGAT", "binding signal": "0.2824 ± 0.000431"}, {"sequence": "CCGATATC", "binding signal": "0.457 ± 0.0156"}, {"sequence": "ATACAGGG", "binding signal": "0.295 ± 0.0454"}, {"sequence": "AGTATAAT", "binding signal": "0.265 ± 0.0967"}, {"sequence": "GTGTATTA", "binding signal": "0.271 ± 0.032"}, {"sequence": "AATACGCC", "binding signal": "0.188 ± 0.0403"}, {"sequence": "AAGGGATC", "binding signal": "0.377 ± 0.0133"}, {"sequence": "CTCAGATA", "binding signal": "0.31 ± 0.032"}, {"sequence": "ACCGATAT", "binding signal": "0.396 ± 0.00927"}, {"sequence": "GACGGATA", "binding signal": "0.35 ± 0.0364"}, {"sequence": "GATACGAA", "binding signal": "0.335 ± 0.00345"}, {"sequence": "AACGTATA", "binding signal": "0.167 ± 0.109"}, {"sequence": "AGATACAT", "binding signal": "0.329 ± 0.00303"}, {"sequence": "TACAAGTA", "binding signal": "0.162 ± 0.0274"}, {"sequence": "AGTATCGA", "binding signal": "0.418 ± 0.0178"}, {"sequence": "AAGATACA", "binding signal": "0.265 ± 0.0451"}, {"sequence": "ATATGCCC", "binding signal": "0.339 ± 0.0543"}, {"sequence": "GTAACCCA", "binding signal": "0.169 ± 0.0635"}, {"sequence": "ATGTATTA", "binding signal": "0.241 ± 0.0485"}, {"sequence": "ACGTATCG", "binding signal": "0.413 ± 0.0215"}, {"sequence": "GATCTCGC", "binding signal": "0.254 ± 0.0311"}, {"sequence": "ATCCATAC", "binding signal": "0.31 ± 0.0347"}, {"sequence": "ACCCTGAT", "binding signal": "0.3 ± 0.0183"}, {"sequence": "AATACGAC", "binding signal": "0.18 ± 0.0741"}, {"sequence": "AGCGGGAT", "binding signal": "0.289 ± 0.0282"}, {"sequence": "GATATTAA", "binding signal": "0.31 ± 0.0894"}, {"sequence": "AAGATATA", "binding signal": "0.28 ± 0.0929"}, {"sequence": "GGACACCA", "binding signal": "0.3862 ± 0.00187"}, {"sequence": "ATATCCCA", "binding signal": "0.418 ± 0.0119"}, {"sequence": "AAGTGGAT", "binding signal": "0.182 ± 0.0178"}, {"sequence": "CGATATTA", "binding signal": "0.365 ± 0.045"}, {"sequence": "TATCCTCA", "binding signal": "0.37 ± 0.037"}, {"sequence": "TGATCCAA", "binding signal": "0.324 ± 0.0147"}, {"sequence": "GGGTGTTA", "binding signal": "0.282 ± 0.0105"}, {"sequence": "CCCGATCC", "binding signal": "0.366 ± 0.0566"}, {"sequence": "ATCGATTC", "binding signal": "0.2 ± 0.0315"}, {"sequence": "CATTGATA", "binding signal": "0.391 ± 0.0167"}, {"sequence": "AAATGATC", "binding signal": "0.321 ± 0.107"}, {"sequence": "GGCGGGGA", "binding signal": "0.174 ± 0.14"}, {"sequence": "AACGGATT", "binding signal": "0.204 ± 0.0564"}, {"sequence": "CAGATACG", "binding signal": "0.334 ± 0.0281"}, {"sequence": "CAATCCAC", "binding signal": "0.168 ± 0.0919"}, {"sequence": "CTGATATA", "binding signal": "0.358 ± 0.0287"}, {"sequence": "TAGTATCA", "binding signal": "0.457 ± 0.0196"}, {"sequence": "GATATCAA", "binding signal": "0.453 ± 0.0358"}, {"sequence": "TGATATCA", "binding signal": "0.48 ± 0.0111"}, {"sequence": "AATTGTAT", "binding signal": "0.162 ± 0.0456"}, {"sequence": "GAAGTATC", "binding signal": "0.407 ± 0.0492"}, {"sequence": "ATCAAGGG", "binding signal": "0.258 ± 0.0527"}, {"sequence": "CAACTATC", "binding signal": "0.168 ± 0.0786"}, {"sequence": "GGATCGTA", "binding signal": "0.383 ± 0.00451"}, {"sequence": "ACGCGATC", "binding signal": "0.275 ± 0.00505"}, {"sequence": "ATGGATCG", "binding signal": "0.345 ± 0.0571"}, {"sequence": "ACCGATCT", "binding signal": "0.251 ± 0.0228"}, {"sequence": "CGGATTTA", "binding signal": "0.196 ± 0.05"}, {"sequence": "GAGGATCA", "binding signal": "0.369 ± 0.0176"}, {"sequence": "AAGATATT", "binding signal": "0.214 ± 0.124"}, {"sequence": "CTTGACAC", "binding signal": "0.244 ± 0.0534"}]}]}
